# Hit rate of the full screen: of about 5,500 compounds, about 2,000 (36%) were called active. Not shown: some 18% with an inconclusive outcome. The list shows a part of the results. Unmarked numbers belong to inactive results. Cut-off read from the data, not from the text of the source: active = normalized growth mostly below about 0.91 (no sharp cut-off); inconclusive = no clear call, values can overlap the other calls; inactive = mostly above about 0.92.
# Assay: chemical genetic growth profiling, strain panel (AID 1159580);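 note: tested at 20 µM; growth read once vehicle control cultures reached saturation at 30 °C; 1 = growth at the plate median or of vehicle wells; lower values mean less growth of the strain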
# Conditions: S. cerevisiae deletion strains, growth OD
# [1] = locus YDL101C, strain DUN1, active compounds read low
# [2] = locus YHR030C, strain SLT2, active compounds read low
# [3] = locus YAR019C, strain CDC15, active compounds read low
# [4] = locus YBL105C, strain PKC1, active compounds read low
# [5] = locus YBR135W, strain CKS1, active compounds read low
# [6] = locus YBR136W, strain MEC1, active compounds read low
# [7] = locus YBR160W, strain CDC28, active compounds read low
# [8] = locus YDL017W, strain CDC7, active compounds read low
# [9] = locus YDL028C, strain MPS1, active compounds read low
# [10] = locus YDL108W, strain KIN28, active compounds read low
# [11] = locus YDL132W, strain cdc53, active compounds read low
# [12] = locus YDL214C, strain PRR2, active compounds read low
# [13] = locus YDR052C, strain DBF4, active compounds read low
# [14] = locus YDR054C, strain cdc34, active compounds read low
# [15] = locus YDR226W, strain ADK1, active compounds read low
# [16] = locus YDR477W, strain SNF1, active compounds read low
# [17] = locus YER123W, strain YCK3, active compounds read low
# [18] = locus YER133W, strain GLC7, active compounds read low
# [19] = locus YFL009W, strain cdc4, active compounds read low
# [20] = locus YFL029C, strain CAK1, active compounds read low
# [21] = locus YFR003C, strain YPI1, active compounds read low
# [22] = locus YFR019W, strain FAB1, active compounds read low
# [23] = locus YFR028C, strain CDC14, active compounds read low
# [24] = locus YGR040W, strain KSS1, active compounds read low
# [25] = locus YGR052W, strain FMP48, active compounds read low
# [26] = locus YGR092W, strain DBF2, active compounds read low
# [27] = locus YHR079C, strain IRE1, active compounds read low
# [28] = locus YHR082C, strain KSP1, active compounds read low
# [29] = locus YHR205W, strain SCH9, active compounds read low
# [30] = locus YIL147C, strain SLN1, active compounds read low
# [31] = locus YJL095W, strain BCK1, active compounds read low
# [32] = locus YJL128C, strain PBS2, active compounds read low
# [33] = locus YJL157C, strain FAR1, active compounds read low
# [34] = locus YJR016C, strain ILV3, active compounds read low
# [35] = locus YJR066W, strain TOR1 (second series), active compounds read low
# [36] = locus YJR066W, strain TOR1, active compounds read low
# [37] = locus YKL048C, strain ELM1, active compounds read low
# [38] = locus YKL067W, strain YNK1, active compounds read low
# [39] = locus YKL101W, strain HSL1, active compounds read low
# [40] = locus YKL193C, strain SDS22, active compounds read low
# [41] = locus YKL203C, strain TOR2, active compounds read low
# [42] = locus YLR113W, strain HOG1, active compounds read low
# [43] = locus YLR133W, strain CKI1, active compounds read low
# [44] = locus YLR403W, strain SFP1, active compounds read low
# [45] = locus YML070W, strain DAK1, active compounds read low
# [46] = locus YMR001C, strain CDC5, active compounds read low
# [47] = locus YMR205C, strain PFK2 (second series), active compounds read low
# [48] = locus YMR277W, strain FCP1, active compounds read low
# [49] = locus YNL006W, strain LST8, active compounds read low
# [50] = locus YNL020C, strain ARK1, active compounds read low
# [51] = locus YNL161W, strain CBK1, active compounds read low
# [52] = locus YNL183C, strain NPR1, active compounds read low
# [53] = locus YNL207W, strain RIO2, active compounds read low
# [54] = locus YNL222W, strain SSU72, active compounds read low
# [55] = locus YNL307C, strain MCK1 (second series), active compounds read low
# [56] = locus YOL078W, strain AVO1, active compounds read low
# [57] = locus YOL136C, strain PFK27, active compounds read low
# [58] = locus YOR061W, strain CKA2, active compounds read low
# [59] = locus YOR119C, strain RIO1, active compounds read low
# [60] = locus YOR231W, strain MKK1, active compounds read low
# [61] = locus YOR329C, strain SCD5, active compounds read low
# [62] = locus YPL031C, strain PHO85, active compounds read low
# [63] = locus YPL153C, strain RAD53, active compounds read low
# [64] = locus YPL204W, strain HRR25, active compounds read low
# [65] = locus YPL209C, strain IPL1, active compounds read low
# [66] = locus YPL256C, strain CLN2, active compounds read low
# [67] = locus YPR025C, strain CCL1, active compounds read low
# [68] = locus YPR106W, strain ISR1, active compounds read low
# [69] = locus YPR111W, strain DBF20, active compounds read low
# [70] = strain NNK1, active compounds read low
# [71] = strain TSCII, active compounds read low
structure (smiles),measurement,setting,value
COc1c(Br)cc(/C(N)=N\OC(=O)c2c(-c3c(Cl)cccc3Cl)noc2C)cc1Br,normalized growth,"locus YAL013W, strain DEP1, active compounds read low",1.03
same,normalized growth,"locus YBR229C, strain ROT2, active compounds read low",1.01
same,normalized growth,[1],1
same,normalized growth,"locus YDR150W, strain NUM1, active compounds read low",1.02
same,normalized growth,"locus YEL061C, strain CIN8, active compounds read low",0.983
same,normalized growth,"locus YGR078C, strain PAC10, active compounds read low",1.02
same,normalized growth,[2],1.08
same,normalized growth,"locus YHR087W, strain rtc3, active compounds read low",1.02
same,normalized growth,"locus YJR043C, strain POL32, active compounds read low",1.01
same,normalized growth,"locus YJR075W, strain HOC1, active compounds read low",1.01
same,normalized growth,"locus YKL190W, strain CNB1, active compounds read low",1.01
same,normalized growth,"locus YLR039C, strain RIC1, active compounds read low",1.09
same,normalized growth,"locus YLR058C, strain SHM2 (second series), active compounds read low",1.01
same,normalized growth,"locus YLR085C, strain ARP6, active compounds read low",1.13
same,normalized growth,"locus YLR262C, strain YPT6, active compounds read low",1.04
same,normalized growth,"locus YML094W, strain GIM5, active compounds read low",1.04
same,normalized growth,"locus YMR219W, strain ESC1, active compounds read low",1.01
same,normalized growth,"locus YMR263W, strain SAP30, active compounds read low",1
same,normalized growth,"locus YMR307W, strain GAS1, active compounds read low",1.05
same,normalized growth,"locus YNL153C, strain GIM3, active compounds read low",0.998
same,normalized growth,"locus YNL298W, strain CLA4 (second series), active compounds read low",1.05
same,normalized growth,"locus YNL322C, strain KRE1, active compounds read low",1.01
same,normalized growth,"locus YNR030W, strain Alg12, active compounds read low",1.03
same,normalized growth,"locus YPL055C, strain LGE1, active compounds read low",1.07
same,normalized growth,"locus YPL241C, strain CIN2, active compounds read low",0.98
same,normalized growth,"locus YPR135W, strain CTF4, active compounds read low",1.17
Cc1onc(-c2c(F)cccc2Cl)c1/C(N)=N\OC(=O)c1ccc(C(C)(C)C)cc1,normalized growth,[3],0.989
same,normalized growth,[4],0.998
same,normalized growth,[5],0.985
same,normalized growth,[6],0.986
same,normalized growth,[7],0.989
same,normalized growth,[8],0.993
same,normalized growth,[9],0.985
same,normalized growth,[1],0.98
same,normalized growth,[10],0.978
same,normalized growth,[11],0.989
same,normalized growth,[12],0.971
same,normalized growth,[13],0.994
same,normalized growth,[14],1
same,normalized growth,[15],0.989
same,normalized growth,[16],0.976
same,normalized growth,[17],0.948
same,normalized growth,[18],0.967
same,normalized growth,[19],0.987
same,normalized growth,[20],1
same,normalized growth,[21],0.997
same,normalized growth,[22],0.982
same,normalized growth,[23],0.984
same,normalized growth,[24],0.975
same,normalized growth,[25],1.1
same,normalized growth,[26],1
same,normalized growth,[2],1.17 [resistant] (active)
same,normalized growth,[27],1.08
same,normalized growth,[28],1.11
same,normalized growth,[29],0.986
same,normalized growth,[30],0.981
same,normalized growth,[31],1.11
same,normalized growth,[32],0.957
same,normalized growth,[33],0.963
same,normalized growth,[34],0.982
same,normalized growth,[35],0.932
same,normalized growth,[36],1.12
same,normalized growth,[37],0.983
same,normalized growth,[38],0.994
same,normalized growth,[39],0.972
same,normalized growth,[40],0.991
same,normalized growth,[41],1.05
same,normalized growth,[42],1
same,normalized growth,[43],0.988
same,normalized growth,[44],0.968
same,normalized growth,[45],0.966
same,normalized growth,[46],0.987
same,normalized growth,[47],0.987
same,normalized growth,[48],0.992
same,normalized growth,[49],0.988
same,normalized growth,[50],0.978
same,normalized growth,[51],0.991
same,normalized growth,[52],1.11
same,normalized growth,[53],0.99
same,normalized growth,[54],0.99
same,normalized growth,[55],0.998
same,normalized growth,[56],0.982
same,normalized growth,[57],0.956
same,normalized growth,[58],0.967
same,normalized growth,[59],1.02
same,normalized growth,[60],1.05
same,normalized growth,[61],0.996
same,normalized growth,[62],0.991
same,normalized growth,[63],0.973
same,normalized growth,[64],0.979
same,normalized growth,[65],0.993
same,normalized growth,[66],1.05
same,normalized growth,[67],0.99
same,normalized growth,[68],0.988
same,normalized growth,[69],0.986
same,normalized growth,[70],0.99
same,normalized growth,[71],0.99
Cc1onc(-c2c(Cl)cccc2Cl)c1C(=O)O/N=C(/N)Cc1ccc(C(C)(C)C)cc1,normalized growth,[3],0.991
same,normalized growth,[4],0.986
same,normalized growth,[5],0.988
same,normalized growth,[6],0.995
same,normalized growth,[7],0.983
same,normalized growth,[8],0.988
same,normalized growth,[9],0.993
same,normalized growth,[1],0.986
same,normalized growth,[10],0.989
same,normalized growth,[11],0.983
same,normalized growth,[12],0.982
same,normalized growth,[13],0.987
same,normalized growth,[14],0.989
same,normalized growth,[15],0.993
same,normalized growth,[16],1
same,normalized growth,[17],0.998
same,normalized growth,[18],0.999
same,normalized growth,[19],0.987
same,normalized growth,[20],0.986
same,normalized growth,[21],0.996
same,normalized growth,[22],0.995
same,normalized growth,[23],0.989
same,normalized growth,[24],0.999
same,normalized growth,[25],1.15
same,normalized growth,[26],0.983
same,normalized growth,[2],1.22 [resistant] (active)
same,normalized growth,[27],1.12
same,normalized growth,[28],1.16
same,normalized growth,[29],0.993
same,normalized growth,[30],0.987
same,normalized growth,[31],1.15
same,normalized growth,[32],0.953
same,normalized growth,[33],0.991
same,normalized growth,[34],0.992
same,normalized growth,[35],0.986
same,normalized growth,[36],1.17
same,normalized growth,[37],0.999
same,normalized growth,[38],1
same,normalized growth,[39],0.998
same,normalized growth,[40],0.989
same,normalized growth,[41],1.06
same,normalized growth,[42],1.08
same,normalized growth,[43],0.991
same,normalized growth,[44],0.994
same,normalized growth,[45],0.99
same,normalized growth,[46],0.989
same,normalized growth,[47],1
same,normalized growth,[48],0.994
same,normalized growth,[49],0.994
same,normalized growth,[50],1.01
same,normalized growth,[51],0.995
same,normalized growth,[52],1.14
same,normalized growth,[53],0.992
same,normalized growth,[54],0.987
same,normalized growth,[55],0.995
same,normalized growth,[56],0.985
same,normalized growth,[57],1.02
same,normalized growth,[58],1.01
same,normalized growth,[59],1.05
same,normalized growth,[60],1.08
same,normalized growth,[61],0.997
same,normalized growth,[62],1.02
same,normalized growth,[63],1
same,normalized growth,[64],1.02
same,normalized growth,[65],1
same,normalized growth,[66],1.1
same,normalized growth,[67],0.986
same,normalized growth,[68],0.994
same,normalized growth,[69],0.988
same,normalized growth,[70],0.997
same,normalized growth,[71],0.99

# From PubChem BioAssay AID1159580 (chemical genetic matrix, 2015)
